{
  "source": "the supplement of paper PMC11624193",
  "about": "“Coupling cellular drug-target engagement to downstream pharmacology with CeTEAM” (Nature Communications, 2024)",
  "note": "Structures can show the parent of a compound that is named as a salt. A number with no mark means an inactive call.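 How the source made its calls: active = log2 fold change beyond 2 SD from the library mean after excluding viability outliers; inactive = within 2 SD.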",
  "data": [
    {"target": "PARP1 L713F-nLuc biosensor (HCT116) (UniProt P09874)", "sequence (P09874 whole entry L713F, looked up)": "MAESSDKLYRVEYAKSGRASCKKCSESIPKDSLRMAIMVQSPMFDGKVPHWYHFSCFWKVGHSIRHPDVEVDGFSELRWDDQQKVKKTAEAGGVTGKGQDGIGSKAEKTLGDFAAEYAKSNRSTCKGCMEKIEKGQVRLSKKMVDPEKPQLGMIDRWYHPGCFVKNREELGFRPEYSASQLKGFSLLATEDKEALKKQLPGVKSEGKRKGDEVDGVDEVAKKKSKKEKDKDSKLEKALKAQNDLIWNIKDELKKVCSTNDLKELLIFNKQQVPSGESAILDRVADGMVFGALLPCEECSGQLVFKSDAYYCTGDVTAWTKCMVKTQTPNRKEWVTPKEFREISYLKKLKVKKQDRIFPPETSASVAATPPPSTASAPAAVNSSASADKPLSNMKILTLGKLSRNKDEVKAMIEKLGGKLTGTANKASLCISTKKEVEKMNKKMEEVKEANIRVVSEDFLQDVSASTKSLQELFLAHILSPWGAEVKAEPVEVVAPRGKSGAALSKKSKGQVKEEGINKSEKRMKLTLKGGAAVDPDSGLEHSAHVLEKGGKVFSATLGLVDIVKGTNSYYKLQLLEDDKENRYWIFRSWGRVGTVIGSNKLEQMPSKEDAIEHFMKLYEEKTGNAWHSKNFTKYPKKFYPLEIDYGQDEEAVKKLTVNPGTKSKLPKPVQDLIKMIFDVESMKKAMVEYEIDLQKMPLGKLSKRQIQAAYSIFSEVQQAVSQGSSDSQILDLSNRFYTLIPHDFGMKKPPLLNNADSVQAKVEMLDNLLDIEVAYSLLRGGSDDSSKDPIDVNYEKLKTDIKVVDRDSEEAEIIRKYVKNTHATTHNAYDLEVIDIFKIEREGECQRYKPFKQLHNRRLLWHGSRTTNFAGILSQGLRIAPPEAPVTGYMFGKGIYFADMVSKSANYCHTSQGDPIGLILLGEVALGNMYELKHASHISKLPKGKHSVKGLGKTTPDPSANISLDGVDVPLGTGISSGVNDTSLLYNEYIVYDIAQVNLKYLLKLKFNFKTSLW", "assay": "PARP1 L713F-nLuc/akaLuc ratio relative to DMSO control (biosensor stabilization) (fold change); higher = more PARP1 biosensor stabilization (target engagement / stabilizer), active = hit call of the paper", "details": "stock concentration (mM; final µM = stock mM x 1): 10; 24 h", "values": [
      {"smiles": "CN1CCN(c2ccc3nc(-c4c(N)c5c(F)cccc5[nH]c4=O)[nH]c3c2)CC1", "note": "[Dovitinib (TKI258) Lactate]", "PARP1 L713F-nLuc/akaLuc ratio": 0.754},
      {"smiles": "O=C1CCc2ccccc2O1", "note": "[Dihydrocoumarin]", "PARP1 L713F-nLuc/akaLuc ratio": 0.769},
      {"smiles": "C#Cc1cccc(Nc2ncnc3cc(OCCOC)c(OCCOC)cc23)c1", "note": "[Erlotinib]", "PARP1 L713F-nLuc/akaLuc ratio": 0.565},
      {"smiles": "Cn1ncc(NC(=O)c2nc(-c3c(F)cccc3F)sc2N)c1N1CC[C@@H](N)[C@H](F)CC1", "PARP1 L713F-nLuc/akaLuc ratio": 0.793},
      {"smiles": "N#Cc1ccc(COC[C@H]2O[C@@H](n3c(NCc4ccc(Cl)c(Cl)c4)nc4c(N)ncnc43)[C@H](O)[C@@H]2O)cc1", "PARP1 L713F-nLuc/akaLuc ratio": 0.717},
      {"smiles": "C[C@@H]1C[C@H]2[C@@H]3CCC4=CC(=O)C=C[C@]4(C)[C@@]3(F)[C@@H](O)C[C@]2(C)[C@@]1(O)C(=O)CO", "note": "[Dexamethasone (DHAP)]", "PARP1 L713F-nLuc/akaLuc ratio": 1.03},
      {"smiles": "O=S(=O)(c1cccc2cnccc12)N1CCNCC1", "PARP1 L713F-nLuc/akaLuc ratio": 0.882},
      {"smiles": "CN1CCc2c(c3ccccc3n2Cc2ccc(C(=O)NO)cc2)C1", "note": "[Tubastatin A]", "PARP1 L713F-nLuc/akaLuc ratio": 1.26},
      {"smiles": "Nc1nc(Nc2ccc(S(N)(=O)=O)cc2)nn1C(=O)c1c(F)cccc1F", "PARP1 L713F-nLuc/akaLuc ratio": 0.483},
      {"smiles": "O=C(NOC[C@H](O)CO)c1ccc(F)c(F)c1Nc1ccc(I)cc1F", "PARP1 L713F-nLuc/akaLuc ratio": 0.6},
      {"smiles": "O=C(O)CNC(=O)c1c(O)cc(CCc2ccccc2)n2ncnc12", "note": "[Enarodustat]", "PARP1 L713F-nLuc/akaLuc ratio": 1.29},
      {"smiles": "CC[C@]1(O)C[C@H]2CN(CCc3c([nH]c4ccccc34)[C@@](C(=O)OC)(c3cc4c(cc3OC)N(C=O)[C@H]3[C@@](O)(C(=O)OC)[C@H](OC(C)=O)[C@]5(CC)C=CCN6CC[C@]43[C@@H]65)C2)C1", "note": "[Vincristine sulfate]", "PARP1 L713F-nLuc/akaLuc ratio": 0.783}
    ]}
  ]
}
